From PubChem BioAssay AID1159580 (chemical genetic matrix, 2015)
Screen size: about 5,500 compounds; about 2,000 (36%) were called active. Another 18% or so got no clear call; they are omitted. Rule as the data show it: active = normalized growth mostly below about 0.91 (no sharp cut-off); inconclusive = no clear call, values can overlap the other calls; inactive = mostly above about 0.92. Some of the results follow.

Assay: chemical genetic growth profiling, strain panel (AID 1159580);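 also: tested at 20 µM; growth read once vehicle control cultures reached saturation at 30 °C; 1 = growth at the plate median or of vehicle wells; lower values mean less growth of the strain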
Conditions: growth OD

Measured: normalized growth

C[C@H]1[C@H](C)CC[C@]2(CO)CC[C@]3(C)C(=CCC4[C@@]5(C)CC[C@H](O)C(C)(C)C5CC[C@]43C)[C@H]12 (some centres not stated)
inactive: S. cerevisiae deletion strains, locus YKL009W, strain mrt4, active compounds read low 1.01 | S. cerevisiae deletion strains, locus YKL068W, active compounds read low 1.02 | S. cerevisiae deletion strains, locus YKL085W, strain MDH1 (second series), active compounds read low 1.04 | S. cerevisiae deletion strains, locus YKL085W, strain MDH1, active compounds read low 1.04 | S. cerevisiae deletion strains, locus YKL160W, strain elf1, active compounds read low 0.995 | S. cerevisiae deletion strains, locus YKL190W, strain CNB1, active compounds read low 1.01 | S. cerevisiae deletion strains, locus YKR001C, strain vps1, active compounds read low 1.03 | S. cerevisiae deletion strains, locus YKR026C, strain gcn3, active compounds read low 0.997 | S. cerevisiae deletion strains, locus YKR091W, strain srl3, active compounds read low 0.988 | S. cerevisiae deletion strains, locus YLL001W, strain dnm1, active compounds read low 1.01 | S. cerevisiae deletion strains, locus YLL026W, active compounds read low 1.01 | S. cerevisiae deletion strains, locus YLL041C, strain sdh2, active compounds read low 1 | S. cerevisiae deletion strains, locus YLR027C, strain aat2, active compounds read low 0.976 | S. cerevisiae deletion strains, locus YLR039C, strain RIC1, active compounds read low 1.08 | S. cerevisiae deletion strains, locus YLR058C, strain SHM2, active compounds read low 1.02 | S. cerevisiae deletion strains, locus YLR102C, strain apc9, active compounds read low 1.02 | S. cerevisiae deletion strains, locus YLR113W, strain HOG1, active compounds read low 0.967 | S. cerevisiae deletion strains, locus YLR221C, strain rsa3, active compounds read low 0.986 | S. cerevisiae deletion strains, locus YLR258W, strain gsy2, active compounds read low 0.989 | S. cerevisiae deletion strains, locus YLR262C, strain YPT6 (second series), active compounds read low 1.04 | S. cerevisiae deletion strains, locus YLR262C, strain YPT6, active compounds read low 1.08 | S. cerevisiae deletion strains, locus YLR268W, strain sec22, active compounds read low 1.03 | S. cerevisiae deletion strains, locus YLR320W, strain mms22, active compounds read low 0.987 | S. cerevisiae deletion strains, locus YLR330W, strain CHS5, active compounds read low 1.01 | S. cerevisiae deletion strains, locus YLR342W, strain FKS1 (second series), active compounds read low 1 | S. cerevisiae deletion strains, locus YLR342W, strain FKS1, active compounds read low 0.989 | S. cerevisiae deletion strains, locus YLR357W, strain rsc2, active compounds read low 0.999 | S. cerevisiae deletion strains, locus YLR370C, strain arc18, active compounds read low 1 | S. cerevisiae deletion strains, locus YLR371W, strain rom2, active compounds read low 1.03 | S. cerevisiae deletion strains, locus YLR384C, strain iki3, active compounds read low 0.974 | S. cerevisiae deletion strains, locus YLR418C, strain cdc73, active compounds read low 1.03 | S. cerevisiae deletion strains, locus YML016C, strain PPZ1, active compounds read low 1.02 | S. cerevisiae deletion strains, locus YML032C, strain rad52, active compounds read low 1.02 | S. cerevisiae deletion strains, locus YML120C, strain ndi1, active compounds read low 0.988 | S. cerevisiae deletion strains, locus YML124C, strain tub3, active compounds read low 1.03 | S. cerevisiae deletion strains, locus YMR058W, strain fet3, active compounds read low 1 | S. cerevisiae deletion strains, locus YMR078C, strain ctf18, active compounds read low 1.03 | S. cerevisiae deletion strains, locus YMR125W, strain sto1, active compounds read low 1.01 | S. cerevisiae deletion strains, locus YMR129W, active compounds read low 0.988 | S. cerevisiae deletion strains, locus YMR205C, strain PFK2, active compounds read low 0.98 | S. cerevisiae deletion strains, locus YMR223W, strain ubp8, active compounds read low 1.02 | S. cerevisiae deletion strains, locus YMR231W, strain pep5, active compounds read low 1 | S. cerevisiae deletion strains, locus YMR263W, strain SAP30, active compounds read low 1.01 | S. cerevisiae deletion strains, locus YMR307W, strain GAS1, active compounds read low 1.06 | S. cerevisiae deletion strains, locus YNL067W, strain RPL9B, active compounds read low 1.01 | S. cerevisiae deletion strains, locus YNL071W, strain lat1, active compounds read low 0.995 | S. cerevisiae deletion strains, locus YNL183C, strain NPR1, active compounds read low 0.967 | S. cerevisiae deletion strains, locus YNL209W, strain ssb2, active compounds read low 0.988 | S. cerevisiae deletion strains, locus YNL233W, strain BNI4, active compounds read low 1.01 | S. cerevisiae deletion strains, locus YNL248C, strain rpa49, active compounds read low 1 | S. cerevisiae deletion strains, locus YNL250W, strain rad50, active compounds read low 1.04 | S. cerevisiae deletion strains, locus YNL271C, strain bni1, active compounds read low 1.02 | S. cerevisiae deletion strains, locus YNL298W, strain CLA4, active compounds read low 1.01 | S. cerevisiae deletion strains, locus YNL307C, strain MCK1, active compounds read low 1.04 | S. cerevisiae deletion strains, locus YNL322C, strain KRE1 (second series), active compounds read low 0.99 | S. cerevisiae deletion strains, locus YNR049C, strain mso1, active compounds read low 0.99 | S. cerevisiae deletion strains, locus YNR052C, strain pop2, active compounds read low 1.01 | S. cerevisiae deletion strains, locus YOL006C, strain TOP1, active compounds read low 1.07 | S. cerevisiae deletion strains, locus YOL012C, strain htz1 1.12 | S. cerevisiae deletion strains, locus YOL147C, strain pex11, active compounds read low 1.02 | S. cerevisiae deletion strains, locus YOR001W, strain rrp6, active compounds read low 0.946 | S. cerevisiae deletion strains, locus YOR061W, strain CKA2, active compounds read low 1.01 | S. cerevisiae deletion strains, locus YOR069W, strain VPS5, active compounds read low 1.01 | S. cerevisiae deletion strains, locus YOR070C, strain gyp1, active compounds read low 0.975 | S. cerevisiae deletion strains, locus YOR080W, strain dia2, active compounds read low 0.992 | S. cerevisiae deletion strains, locus YOR083W, strain WHI5, active compounds read low 0.995 | S. cerevisiae deletion strains, locus YOR106W, strain vam3, active compounds read low 1.01 | S. cerevisiae deletion strains, locus YOR136W, strain idh2, active compounds read low 1.03 | S. cerevisiae deletion strains, locus YOR144C, strain elg1, active compounds read low 1.02 | S. cerevisiae deletion strains, locus YOR184W, strain ser1, active compounds read low 1.01 | S. cerevisiae deletion strains, locus YOR231W, strain MKK1, active compounds read low 0.996 | S. cerevisiae deletion strains, locus YOR265W, strain rbl2, active compounds read low 0.986 | S. cerevisiae deletion strains, locus YOR270C, strain vph1, active compounds read low 0.984 | S. cerevisiae deletion strains, locus YOR290C, strain snf2, active compounds read low 0.998 | S. cerevisiae deletion strains, locus YOR316C, strain cot1, active compounds read low 1.03 | S. cerevisiae deletion strains, locus YPL051W, strain arl3, active compounds read low 0.998 | S. cerevisiae deletion strains, locus YPL078C, strain atp4, active compounds read low 0.993 | S. cerevisiae deletion strains, locus YPL106C, strain sse1, active compounds read low 1.09 | S. cerevisiae deletion strains, locus YPL240C, strain hsp82, active compounds read low 1.01 | S. cerevisiae deletion strains, locus YPL241C, strain CIN2, active compounds read low 0.995 | S. cerevisiae deletion strains, locus YPL256C, strain CLN2, active compounds read low 1.07 | S. cerevisiae deletion strains, locus YPR119W, strain clb2, active compounds read low 1.03 | S. cerevisiae deletion strains, locus YPR141C, strain kar3, active compounds read low 1.04 | S. cerevisiae deletion strains, locus YPR163C, strain tif3, active compounds read low 1.03 | S. cerevisiae deletion strains, locus YPR167C, strain met16, active compounds read low 1.02 | S. cerevisiae deletion strains, strain wtn01, active compounds read low 1.01 | S. cerevisiae strains, strain wild type, active compounds read low 1
